PubChem BioAssay (EPA / NIEHS)
Activity calls are given as the source filed them. How the source made its calls: active means hit-call score of the fitted dose curve at least 0.9, where 1 is the maximum; inactive means score below 0.9.

Experiment: ATG_CRE_CIS: Attagene CIS-FACTORIAL HepG2 Assay for human cAMP Responsive Element (CRE) binding protein 3 (AID 2282926)
Conditions: HepG2 CRE cis-reporter, Attagene multiplexed mRNA; actives raise or lower the signal
In short: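 Liver-derived HepG2, transfected with a CRE-containing reporter panel, exposed 24 h; transcript levels sized and quantified by capillary electrophoresis of labelled amplicons; signal changes either way referenced to vehicle.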

SMILES	outcome	AC50
CCOC(OCC)C(=O)c1ccccc1	inactive	
CCCCCCOC(=O)c1ccc(O)cc1		44.2 µM (active)
C=CCOCC(CO)(CO)CO	inactive	
CCCCC(CC)C(=O)OCCOCCOCCOCCOC(=O)C(CC)CCCC (centres undefined)	inactive	
NNc1nc(-c2ccc([N+](=O)[O-])cc2)cs1	inactive	
CCc1ccccc1O	inactive	
CCC(C)c1nccnc1OC (centres undefined)	inactive	
CCCCCCCCC(C)=O	inactive	
CC(C)(C)c1ccc(CCC=O)cc1	inactive	
CC(=O)Nc1ccc(S(N)(=O)=O)cc1	inactive	
CC1=NN(c2ccccc2)C(=O)C1	inactive	
c1ccc(CNc2ncnc3c2ncn3C2CCCCO2)cc1 (centres undefined)	inactive	
Cc1ccc2ccc3ccc(C)cc3c2c1	inactive	
Cc1cc(C(=C2C=CC(=Nc3ccc(S(=O)(=O)O)cc3)C=C2)c2ccc(Nc3ccc(S(=O)(=O)O)cc3)cc2)cc(S(=O)(=O)O)c1N	inactive	
Brc1ccc(Oc2ccc(Br)cc2Br)cc1	inactive	
O=C(O)C(=O)O	inactive	
FC(F)(F)C1(F)C(F)(F)C(F)(F)C(F)(F)C1(F)F	inactive	
c1cc2cccc3c4cccc5cccc(c(c1)c23)c54	inactive	
C=CC(=O)OCC(CO)(COCC(COC(=O)C=C)(COC(=O)C=C)COC(=O)C=C)COC(=O)C=C	inactive	
Cc1ccccc1C(OCCN(C)C)c1ccccc1 (centres undefined)	inactive	
O=C(O)CN(CCCN(CC(=O)O)CC(=O)O)CC(=O)O	inactive	
Cn1sccc1=O		154 µM (active)
COCN(COC)c1nc(N(COC)COC)nc(N(COC)COC)n1	inactive	
C[N+](C)(CCCNS(=O)(=O)CCC(F)(F)C(F)(F)C(F)(F)C(F)(F)C(F)(F)C(F)(F)F)CC(=O)[O-]	inactive	
